# High-throughput results as filed in PubChem BioAssay.
# PNC assembly inh – perinucleolar compartment assembly inhibition; activity change (PNC), negative = inhibition, % at 10 µM; 140,000 compounds, 3.1% hits; AID 2417; PC3M PTB-GFP, PNC prevalence imaging, 16 h; active compounds read low;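 active = readout at or below -70, meaning at least 70% loss of cells showing the perinucleolar compartment, a nuclear body marking cancer cells; inconclusive = readout between -30 and a set limit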
#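 Compounds are pinned in duplicate onto adhered PC3M cells stably expressing GFP-tagged PTB and incubated 16 h at 37 C. Cells are then fixed, nuclei stained with Hoechst, and PNC-positive cells counted.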
# aGal spleen mod – inhibits or activates alpha-galactosidase in human spleen homogenate; P06280; human spleen homogenate, 4MU-alpha-Gal fluorescence, 40 min; Potency, µM (series often up to 80 µM), actives largely listed as inhibitors; 240,000 compounds, 0.008% hits
# Target sequence (P06280 32-429 limits assumed): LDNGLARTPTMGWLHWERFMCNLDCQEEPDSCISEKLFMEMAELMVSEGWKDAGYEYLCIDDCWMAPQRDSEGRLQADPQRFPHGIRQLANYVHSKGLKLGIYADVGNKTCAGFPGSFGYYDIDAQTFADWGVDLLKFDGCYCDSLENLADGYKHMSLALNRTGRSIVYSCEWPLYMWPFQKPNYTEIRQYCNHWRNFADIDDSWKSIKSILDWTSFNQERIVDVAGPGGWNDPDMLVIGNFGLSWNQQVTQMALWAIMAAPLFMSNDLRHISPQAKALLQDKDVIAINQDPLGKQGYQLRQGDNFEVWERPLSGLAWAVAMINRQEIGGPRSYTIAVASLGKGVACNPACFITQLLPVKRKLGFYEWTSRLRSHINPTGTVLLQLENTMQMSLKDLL
#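 Spleen homogenate 1 ug + cpd (titration) + 4-MU-alpha-D-galactopyranoside 1 mM; 37C 40 min; 50 mM citrate/phosphate pH 5.0, 0.01% Tween-20; stop pH 10; fluorescence 365/440; AC50 via Hill.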
# 12-hLO inh – inhibitors of human 12-lipoxygenase (ALOX12). P18054. purified 12-hLO, xylenol orange hydroperoxide absorbance. Potency, µM (titrated, usually from 57.1 µM), actives largely listed as inhibitors. 150,000 compounds, 0.12% hits; note: nearly all actives have a fitted effect of over 55% in size
#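 Purified human 12hLO (150 nM final) was preincubated with compounds for 15 min at room temperature in 25 mM Hepes pH 7.0, 0.01% Triton X-100, then reacted with 40 uM arachidonic acid for 30 min. Hydroperoxide was detected with ferrous iron/xylenol orange.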
# GLA inh pH 4.5 – blocks human alpha-galactosidase A at pH 4.5; purified enzyme, 4-MU-alpha-Gal fluorescence, pH 4.5; activity change, negative = inhibition, % at 105 µM; AID 1467; P06280; 230,000 tested, under 10 active
# HPGD block – inhibitors of human 15-hydroxyprostaglandin dehydrogenase (HPGD). P15428. purified HPGD, NADH fluorescence kinetic, PGE2 substrate. Potency, µM, usual class: inhibitors. 150,000 compounds, 4.3% hits. AID 894; active = well fitted inhibition curve with a large enough effect, not every such curve was filed as active; inconclusive = small, poorly fitted or top-dose-only effect, or another doubt; inactive = no such curve, though single readings can be large or run the other way
#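 NADH formation kinetics: reaction with 30 uM PGE2 and 1 mM NAD+ (final), 20 nM enzyme, Tris-HCl pH 8 with Tween 20, after 15 min compound preincubation at room temperature. Fluorescence change, last versus first of five reads.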
# ALDH1A1 block – inhibitors of human aldehyde dehydrogenase 1A1 | P00352 | Purified ALDH1A1, NADH fluorescence, propionaldehyde substrate | Potency, µM (highest dose often 75.3 µM), hits mostly inhibitors | 220,000 compounds, 7.3% hits | AID 1030; active = well fitted inhibition curve with a large enough effect, not every such curve was filed as active; inconclusive = small, poorly fitted or top-dose-only effect, or another doubt; inactive = no such curve, though single readings can be large or run the other way
# A number is an active result; 0 = inactive; ? = inconclusive; - = not tested or not shown; [ ] = dose if it differs, or a comment. Shown are actives, neighbours in structure and some others; about 10% of the full set was active somewhere. Unless noted, calls come from the whole dose curve; as a rule, active = well fitted curve in the direction sought with a large enough effect; inconclusive = small, poorly fitted or top-dose-only effect, or another doubt; inactive = no such curve, though single readings can be large; an effect the other way counts as inactive or inconclusive.
SMILES,PNC assembly inh,aGal spleen mod,12-hLO inh,GLA inh pH 4.5,HPGD block,ALDH1A1 block
O=C(CC12CC3CC(CC(C3)C1)C2)NCc1ccncc1,-84,0,0,0,0,0
Nn1c(SCc2cccc3ccccc23)nnc1-c1ccco1,0,0,0,0,14µM,0
CCN(CC)CCOC(=O)[C@@H](Cc1cccc2ccccc12)C[C@@H]1CCCO1,-,0,0,0,0,?
CC(=O)c1cccc(NS(=O)(=O)c2ccc3c(c2)oc(=O)n3C)c1,?,0,0,0,0,22µM
COc1ccc2nc(SCC(=O)Nc3cc(C)on3)[nH]c2c1,-97,0,0,0,0,0
CC(C)COC(=O)C(C#N)c1nc2ccccc2nc1N1CCN(Cc2ccccc2)CC1 (configuration not stated),0,0,0,0,0,13µM
CSc1sc(C(=O)NN)c2c1C1(CCC2)SCCS1,-,0,-,0,-,0.45µM
COCCNc1nc(-c2ccc(N(C)C)cc2)nc2ccccc12,-,0,0,0,?,?
CC(=O)Nc1sc2c(c1C#N)CCC(C)C2 (configuration not stated),-,0,-,0,-,0
CCCCCCC(=O)NC(Nc1ccc(S(N)(=O)=O)cc1)C(Cl)(Cl)Cl (configuration not stated),0,0,0,0,0,0
Cc1ccc(CC2CC(=O)N(c3ccc(C)cc3)C2=O)cc1 (configuration not stated),-,0,-,0,-,0
CC(=O)NC(=S)Nc1ccc(NC(=O)c2cccs2)cc1,?,0,0,0,0,0
COc1ccc(OC)c(NC(=O)c2cc(-c3ccc(C)cc3O)n[nH]2)c1,0,0,0,0,0,0
CCOC(=O)N1CCN(C(=O)c2oc(=O)c3ccccc3c2-c2ccc(C)cc2)CC1,?,0,0,0,0,0.0141µM
CCS(=O)(=O)CCSc1nc(C)cc(C)c1C#N,0,0,0,0,0,?
O=C(COc1ccccc1)NCc1nnc2c3ccccc3c(-c3ccccc3)nn12,?,0,0,0,0,0
Cc1cc(C2(c3cc(C)c(O)c(C(=O)O)c3)OS(=O)(=O)c3ccccc32)cc(C(=O)O)c1O,-,-,0[11.4 µM],-,0,0[13.5 µM]
COc1ccc(N2CCN(C(=O)CSc3ccccc3N)CC2)cc1,?,0,0,0,?,25µM
N[C@H](CSSC[C@@H](N)C(=O)O)C(=O)O,-,0,-,-,-,-
O=C(CSc1nnnn1Cc1ccccc1)Nc1ccccc1,-,0,-,0,-,-
O=C(CNCC1CCCO1)Nc1ccc(N2CCCCCC2)cc1 (configuration not stated),0,0,0,0,0,15.8µM
Nc1nc2c(nc(Br)n2C2CC(O)C(CO)O2)c(=O)[nH]1 (configuration not stated),-,0,0,0,0,0
CCN(CC)c1ccc(SS(=O)(=O)O)cc1,0,0,0,0,8.9µM,13µM
COc1cc(O)ccc1C(C)=O,-,0,0,0,0,0
COC(=O)NC(CC(C)=O)c1cccc(C(F)(F)F)c1 (configuration not stated),-,0[17.5 µM],-,-,-,0[13.5 µM]
SMILES,PNC assembly inh,aGal spleen mod,12-hLO inh,GLA inh pH 4.5,HPGD block,ALDH1A1 block
O=C(O)c1cccnc1Br,-,0,-,0,-,0
COC(=O)c1ccccc1NC(=O)C1CC(=O)N(c2ccc(F)cc2)C1 (configuration not stated),0,0,0,0,0,0
CSc1ccccc1NC(=O)c1ccccc1C,-,0,-,0,-,0
COc1ccc(Cc2nc(-c3ccc(NC(=O)c4cccnc4)cc3)no2)cc1,-126.1,0,0,0,0,0
N#Cc1c(/N=C/c2cc3ccccc3s2)sc2c1CCC2,?,0,0,0,0,25µM
CCS(=O)(=O)N1CCC(C(=O)N2CCN(Cc3ccccc3)CC2)CC1,-,0,-,0,-,0
O=C(O)Cc1sc(Nc2ccc(Cl)cc2)nc1-c1cccs1,-,0,-,0,-,1µM
COC(=O)[C@@H]1C[C@H]1[C@@H](NC(=O)Oc1ccc(F)cc1)c1ccccc1,-,0,0,0,0,7.94µM
C/C(=C\C(=O)C(F)(F)F)Nc1ccc(C(F)(F)F)cc1,?,0,0,0,0,22µM
CCOc1ccc(NC2c3ccccc3C(=O)N2Cc2ccco2)cc1 (configuration not stated),0,0,0,0,0,5.6µM
COc1ccc(CCN2C(=O)C3C4C=CC(C5CC45)C3C2=O)cc1OC (configuration not stated),-,0,-,0,-,4µM
